Assay outcomes (PubChem)
GLP1R inv ag = GLP-1 receptor (human) inverse agonism | P43220 | HEK293 GLP-1R CRE-luciferase, luminescence, 24 h; GLP-1R form is constitutively active | Potency, µM (top dose mostly 38.3 µM), for the others: at the top dose activity change, negative = inhibition, actives largely listed as inhibitors | actives 1.6% (n = 410,000); further: on the % scale 0 is the no-effect control and ±100 the full control effect; nearly all actives have a fitted effect of over 55% in size
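Stable HEK293 clone (constitutively active GLP-1R + cAMP-response luciferase); 200 cells/uL plated, 12 h pre-culture, compound 24 hr, 37 deg C/5% CO2; detection reagent 12 min RT; luminescence.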
GLP1R ag = GLP-1 receptor (human) agonism; P43220; HEK293 GLP-1R CRE-luciferase, luminescence, 4-6 h; cells express a hypersensitive GLP-1R form; Potency, µM (doses to about 45.6 µM), for inactives: at the top dose activation, most hits filed as activators; actives 0.007% (n = 380,000); AID 624172; further: % of control where 0% means no effect
GLP1R cytotox = cytotoxicity counter-screen for GLP-1 receptor inverse agonists. Potency, µM (doses to about 38.3 µM), without a hit: at the top dose activity change, negative = inhibition, usual class: inhibitors. AID 624418. HEK293 cAMP-luciferase reporter cells, luminescence, 24 h. actives 0.13% (n = 410,000);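 further: loss of luciferase light is scored as toxicity; on the % scale 0 is the no-effect control and ±100 the full control effect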
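Cells in DMEM/10% Nu serum/1% pen-strep, 1536-well format. Pre-incubated 12 h, dosed with 23 nL compound, incubated a further 24 h. Luciferase detection, 12 min at room temp, luminescence.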
PTHR1 ag = agonists of human PTHR1 parathyroid hormone receptor | Potency, µM (titrated, usually from 115 µM), for the others: top-dose activation, usual class: activators | Q03431 | actives 0.075% (n = 410,000) | HEK293 GP2 PTHR1 cells, GloSensor cAMP luminescence, 1 h; further: nearly all actives have a fitted effect of over 55% in size
Target sequence (Q03431 whole entry, looked up): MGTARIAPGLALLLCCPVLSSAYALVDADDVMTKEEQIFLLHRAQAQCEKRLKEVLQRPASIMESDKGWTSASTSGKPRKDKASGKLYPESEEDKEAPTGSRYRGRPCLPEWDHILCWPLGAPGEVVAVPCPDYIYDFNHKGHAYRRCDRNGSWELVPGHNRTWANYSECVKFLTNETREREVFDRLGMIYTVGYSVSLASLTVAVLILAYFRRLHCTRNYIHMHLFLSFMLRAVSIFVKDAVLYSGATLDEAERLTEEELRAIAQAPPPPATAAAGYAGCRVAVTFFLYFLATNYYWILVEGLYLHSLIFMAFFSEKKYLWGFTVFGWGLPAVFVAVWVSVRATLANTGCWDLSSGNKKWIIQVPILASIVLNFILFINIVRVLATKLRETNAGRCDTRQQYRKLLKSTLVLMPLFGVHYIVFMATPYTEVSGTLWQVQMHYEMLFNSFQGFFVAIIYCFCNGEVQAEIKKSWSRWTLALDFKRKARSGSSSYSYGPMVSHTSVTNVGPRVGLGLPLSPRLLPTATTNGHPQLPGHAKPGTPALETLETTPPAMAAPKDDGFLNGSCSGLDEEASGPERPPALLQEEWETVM
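HEK-293-derived GP2 cells expressing PTHR1 and a GloSensor cAMP reporter, 3,000/well, plated overnight, given luciferin plus IBMX (each 0.5 mM as added) for 1 h at 37 °C, then compound for 1 h at 37 °C. Luminescence was read after 15 min at room temperature.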
* marks the source's active call; other numbers are inactive results; i = inactive; u = inconclusive; x = no result given; [ ] = remark or other dose. Rows were chosen to be rich in hits. Some 1.7% of all compounds tested hit in one or more screens of this group. The call rests on the fitted dose curve; in most records, active means well fitted curve in the direction sought with a large enough effect; inconclusive means small, poorly fitted or top-dose-only effect, or another doubt; inactive means no such curve, though single readings can be large; an effect the other way counts as inactive or inconclusive. Potency means the concentration at half of the fitted maximal effect.

SMILES | GLP1R inv ag | GLP1R ag | GLP1R cytotox | PTHR1 ag
CC(=O)CC/C=C(\C)CC/C=C(/C)CC/C=C(\C)CCC=C(C)C | x | -0.9% | x | x
CC1CC(C)CN(C(=O)CNC(=O)c2sc3ccccc3c2Cl)C1 (configuration not stated) | 3.16µM* | -8.8% | 5.2% | -65.9%
O=C(NCCC1=CCCCC1)c1cc(COc2c(F)cccc2F)on1 | u | 3.5% | -13.3% | -17.2%
CC(Sc1nnc(CN2CCCC2)n1Cc1ccccc1)C(=O)Nc1ccccc1 (configuration not stated) | 7.94µM* | 10.8% | 3.7% | -3.9%
S=C1NC[C@H](CC2CCCCC2)N1CCc1cccc2ccccc12 | 7.94µM* | -4.5% | -10.2% | i
CCCCc1ccc(NC(=O)Cn2nnc3sc4c(c3c2=O)CCC(C)C4)cc1 (configuration not stated) | 1.3% | x | 1.4% | -5.6%
CCN(CC)CCN(C(=O)c1cc2ccccc2cc1OC)c1nc2ccc(OC)cc2s1 | 5.62µM* | -7.1% | -22.6% | -5.6%
Cc1ccc(C)c(-n2cc(CNCCCn3cccn3)c(-c3ccccc3)n2)c1 | 11.2µM* | -0.3% | 0.6% | i
N#Cc1c(F)cccc1N1CCN(Cc2ccc3c(c2)OCO3)CC1 | 11.2µM* | 14.9% | -12.3% | -6.6%
O=C(NC1CCCC1)C(c1ccsc1)N(C(=O)Cc1cccs1)c1ccc(F)cc1 (configuration not stated) | 17.3% | 4.3% | 5.0% | i
CC(C)CN1CC(COCc2ccccc2)Oc2ccccc2S1(=O)=O (configuration not stated) | u | 6.0% | 31.5% | -45.5%
O=C(Nc1ccc(F)cc1F)NC1CCN(Cc2c(F)cccc2Cl)CC1 | 8.91µM* | 10.4% | -1.9% | -11.9%
CCOC(=O)c1cnc(-n2nc(C)cc2C)nc1NC1CCCCC1 | 1.26µM* | 0.2% | 1µM* | -32.5%
CCCOc1ccc(C(=O)Nc2ccc3oc(-c4ccc(N(C)C)cc4)nc3c2)cc1 | -9.5% | x | 2.0% | i
NC(CSC1(c2ccc(Cl)cc2)c2ccccc2-c2ccccc21)C(=O)O (configuration not stated) | 7.94µM* | -3.7% | -8.1% | -23.8%
CN(CC(=O)Nc1cccc(Cl)c1)S(=O)(=O)/C=C/c1ccccc1 | 10µM* | 15.0% | -18.5% | i
O=C(CCNC(=O)c1ccccc1Cl)Nc1nc(-c2ccc(F)cc2)cs1 | -15.4% | -7.1% | -5.3% | -40.1%
CCc1ccc(NS(=O)(=O)c2ccc3[nH]cc(C(=O)NC4CCCC4)c(=O)c3c2)cc1 | u | x | -29.2% | 13.0%
COc1cccc(C(=O)Nc2ccccc2N2CCCC2)c1 | 2.2% | 1.0% | 3.6% | -10.0%[57.5 µM]
CCC[C@]1(CCc2ccccc2)CC(O)=C([C@H](CC)c2cccc(NS(=O)(=O)c3ccc(C(F)(F)F)cn3)c2)C(=O)O1 | x | -1.3% | x | x
COc1ccc(CC2S/C(=N/N=C/c3ccccc3O)NC2=O)cc1 (configuration not stated) | 2.51µM* | -0.9% | u | i
Cc1ccccc1Nc1c(-c2cccnc2)nc2cccc(C)n12 | -26.0% | 1.5% | -4.6% | -76.8%
CCCCOc1ccc(C(=O)NCC(c2ccc(Cl)cc2)N2CCOCC2)cc1 (configuration not stated) | u | x | 5.7% | i
O=C(C[C@H]1C[C@H](C(=O)N2CCOCC2)[C@@]2(CCC3CCCC3)c3[nH]c4cc(-c5ccco5)ccc4c3CCN2C1=O)NCCC1=CCCCC1 | 10µM* | -0.6% | -14.7% | i
COc1ccc(-n2c(C)cc(/C=C3/SC(=S)N(C)C3=O)c2C)cc1 | -16.2% | -2.3% | -8.9% | -13.7%
SMILES | GLP1R inv ag | GLP1R ag | GLP1R cytotox | PTHR1 ag
OCC1(Cc2ccc(Cl)cc2)CCN(Cc2ccc(F)c(F)c2)CC1 | 7.94µM* | -3.9% | -25.5% | -39.9%
COc1cccc(-n2cc(CN(C)Cc3nc(Cc4ccccc4)no3)cn2)c1 | u | 13.1% | 1.9% | -39.6%
O=C(CCNS(=O)(=O)c1ccccc1C(F)(F)F)NCCCSc1ccccc1 | 12.6µM* | 9.6% | 2.1% | -23.0%
CCOc1ccc(C(=O)OCC(=O)N(Cc2ccccc2)Cc2ccccc2)cc1OC | 10µM* | 5.0% | -9.7% | -44.4%
CCN1C(=O)[C@@H]2Cc3c([nH]c4ccccc34)C(c3cc(OC)c(OC)c(OC)c3)N2C1=S (some centres not stated) | u | 7.1% | 123.5% | -1.6%
Cc1ccc2c(c1)COc1c3ccc(C(=O)NCC4CC4)cc3nn1-2 | 14.3% | 3.9% | 16.8% | -53.6%
CCn1nc(-c2ccccc2)c(-c2ccccc2)c(C(=O)Nc2nc(C)c(C(C)=O)s2)c1=O | 4.47µM* | x | -13.1% | i
Cc1cc(F)ccc1S(=O)(=O)Nc1ccccc1C(=O)Nc1ccccc1-c1nc2ccccc2[nH]1 | 6.31µM* | -20.0% | u | -32.0%
CCOC(=O)c1c(C)[nH]c(C(=O)OCC(=O)Nc2sccc2C(N)=O)c1C | 11.2µM* | -22.6% | u | -39.5%
CCOC(=O)c1c(C)n(-c2ccccc2)c2ccc(O)c(CN(C)C)c12 | 8.91µM* | 8.5% | -8.7% | i
Cc1cccc(NC(=S)NC2CCCCC2)n1 | u | 11.7% | u | -12.2%
Cc1ccc(C(O)(C(=O)NNc2ccccn2)c2ccc(C)cc2)cc1 | 32.8% | 4.1% | -2.6% | -2.7%
O=C(Nc1ccc(F)cc1)C1CCCN(c2ncnc3c2nc2n3CCCCC2)C1 (configuration not stated) | u | x | 0.5% | -23.3%
COc1cc(SC)ccc1C(=O)Nc1ccc(Cl)cn1 | 2.24µM* | -2.9% | 4.8% | -92.8%
COc1ccccc1NC(=O)C1=C(C)Nc2nc(SCc3ccccc3F)nn2C1c1cccs1 (configuration not stated) | -4.4% | -0.3% | 7.2% | -8.0%
CCN(CC(O)c1cccc(O)c1)C(=O)C12CC3CC(CC(C3)C1)C2 (configuration not stated) | u | 12.6µM* | 0.3% | i
COc1cccc(N2CCN(C(=O)C3CCCN(c4ncnc5c4nc4n5CCCCC4)C3)CC2)c1 (configuration not stated) | 4.47µM* | 10.0% | u | i
Cc1ccc(C(=O)NCC(c2ccc3c(c2)OCO3)N2CCOCC2)cc1C (configuration not stated) | 0.4% | x | 5.6% | -23.9%
COc1ccc(NC(=S)NNc2ccc([N+](=O)[O-])cc2S(=O)(=O)Nc2ccc(C)cc2C)cc1 | u | -1.1% | u | -22.6%
Cc1ccc(NC(=O)CN2CCCC2c2cccs2)cc1S(=O)(=O)N1CCCCC1 (configuration not stated) | 4.47µM* | 7.1% | 0.5% | -40.7%
CC1CCCN(CCCNC(=O)c2cc3c(s2)-c2ccccc2OC3)C1 (configuration not stated) | 8.91µM* | 16.1% | -9.5% | -3.2%
CCOC(=O)c1c(Nc2ccc(C)cc2)nnc(-c2ccccc2)c1-c1ccccc1 | 11.2µM* | -2.8% | 0.0% | -20.7%
COc1cc([C@H]2c3[nH]c4ccccc4c3C[C@H]3C(=O)N4[C@@H](c5cc(OC)c(OC)c(OC)c5)c5[nH]c6ccccc6c5C[C@H]4C(=O)N23)cc(OC)c1OC | 10µM* | -2.7% | -82.8% | -15.5%
CN1CCC(N(C)S(=O)(=O)c2ccc(NC(=O)COc3cccc(C(F)(F)F)c3)cc2)CC1 | 11.2µM* | 2.0% | -1.1% | i
O=C(c1ccc2c(c1)OCO2)c1cn(Cc2ccc(Cl)cc2)c2ccc(F)cc2c1=O | u | x | -26.2% | i
COc1cccc(CNC(=O)c2cccc(-n3c(C)nc4cccnc43)c2)c1OC | 8.0% | x | -9.6% | -9.3%
